{"source": "the supplement of paper PMC8728848", "binders": {"B1": {"name": "X56-1 (Clostridium perfringens), P26831 (protein)", "chain": "MGSSHHHHHHSSGLVPRGSHMASDPNRIIATYISNRQDAPTGNPDNIFDNNASTELVYKNPNRIDVGTYVGVKYSNPITLNNVEFLMGANSNPNDTMQKAKIQYTVDGREWIDLEEGVEYTMPGAIKVENLDLKVRGVRLIATEARENTWLGVRDINVNKKEDSNSGVEF"}, "B2": {"name": "GH98CBM51-1 (Streptococcus pneumoniae) (protein)", "chain": "MTYLSDMDWSSATHGDIDKTKTVQKDAPFTTGNKGEHTKISLLTSDDKVKYFDKGIGTVADSPSVISYDISGQGFEKFETYIGIDQSANSSRSDHAVVDRIEIEIDGKVVYSSSVTNPEGFRYNTQAQFISVTIPQNAKKISLKSFAGEHTWGDEVVFADAKLIKTVST"}}, "assay_in_all_cases": "glycan array binding signal (z-score within array); higher = stronger binding", "settings_in_all_cases": "glycan notation: IUPAC condensed, linker removed", "key": {"[1]": {"molecular_target": "Fuc(a1-2)Gal(b1-3)GalNAc(b1-3)Gal", "method_in_brief": "(§1)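 Glycan array data were curated from 3228 arrays in the Consortium for Functional Glycomics database and kept only where the protein sequence was available. Glycan names were converted to IUPAC-condensed notation, and columns mapping to the same glycan were averaged. The binding signal is a within-array Z-score, averaged across arrays of the same protein sequence at different concentrations or buffers and across linkers. Negative Z-scores can be read as non-binding.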"}, "[2]": {"molecular_target": "Fuc(a1-2)Gal(b1-3)GalNAc(b1-3)Gal(b1-4)Glc", "method_in_brief": "as §1"}, "[3]": {"molecular_target": "Fuc(a1-2)Gal(b1-4)[Fuc(a1-3)]GlcNAc", "method_in_brief": "as §1"}, "[4]": {"molecular_target": "Fuc(a1-3)GlcNAc", "method_in_brief": "as §1"}, "[5]": {"molecular_target": "Gal(b1-3)GalNAc(b1-3)Gal(b1-4)GlcNAc", "method_in_brief": "as §1"}, "[6]": {"molecular_target": "Gal(b1-4)GlcNAc(b1-2)Man(a1-3)[Gal(b1-4)GlcNAc(b1-2)Man(a1-6)]Man(b1-4)GlcNAc(b1-4)GlcNAc", "method_in_brief": "as §1"}, "[7]": {"molecular_target": "Gal3S6S(b1-4)GlcNAc", "method_in_brief": "as §1"}, "[8]": {"molecular_target": "GlcNAc(b1-3)Gal(b1-3)GalNAc", "method_in_brief": "as §1"}, "[9]": {"molecular_target": "GlcNAc(b1-3)Gal(b1-4)Glc", "method_in_brief": "as §1"}, "[10]": {"molecular_target": "GlcNAc(b1-3)Gal(b1-4)GlcNAc(b1-3)Gal(b1-4)GlcNAc", "method_in_brief": "as §1"}, "[11]": {"molecular_target": "GlcNAc(b1-3)[GlcNAc(b1-6)]GlcNAc", "method_in_brief": "as §1"}, "[12]": {"molecular_target": "GlcNAc(b1-4)Gal(b1-4)GlcNAc", "method_in_brief": "as §1"}, "[13]": {"molecular_target": "Man(a1-2)Man(a1-3)[Man(a1-3)[Man(a1-6)]Man(a1-6)]Man(b1-4)GlcNAc(b1-4)GlcNAc", "method_in_brief": "as §1"}, "[14]": {"molecular_target": "Man(a1-3)[Man(a1-6)]Man", "method_in_brief": "as §1"}, "[15]": {"molecular_target": "Neu5Ac(a2-3)Gal(b1-4)GlcNAc(b1-3)Gal(b1-4)GlcNAc", "method_in_brief": "as §1"}, "[16]": {"molecular_target": "Neu5Ac(a2-3)Gal(b1-4)[Fuc(a1-3)]GlcNAc6S", "method_in_brief": "as §1"}, "[17]": {"molecular_target": "Neu5Ac(a2-3)GalNAc", "method_in_brief": "as §1"}, "[18]": {"molecular_target": "Neu5Ac(a2-3)[GalNAc(b1-4)]Gal(b1-4)Glc", "method_in_brief": "as §1"}, "[19]": {"molecular_target": "Neu5Ac(a2-6)Gal(b1-4)GlcNAc(b1-2)Man(a1-3)[Neu5Ac(a2-6)Gal(b1-4)GlcNAc(b1-2)Man(a1-6)]Man(b1-4)GlcNAc(b1-4)GlcNAc", "method_in_brief": "as §1"}, "[20]": {"molecular_target": "Neu5Ac(a2-6)Gal(b1-4)GlcNAc6S", "method_in_brief": "as §1"}, "[21]": {"molecular_target": "Neu5Ac(a2-8)Neu5Ac(a2-3)Gal(b1-4)Glc", "method_in_brief": "as §1"}, "[22]": {"molecular_target": "Neu5Ac(a2-3)Gal(b1-4)GlcNAc(b1-3)Gal(b1-4)[Fuc(a1-3)]GlcNAc", "method_in_brief": "as §1"}, "[23]": {"molecular_target": "Neu5Ac(a2-3)Gal(b1-4)[Fuc(a1-3)]GlcNAc", "method_in_brief": "as §1"}, "[24]": {"molecular_target": "Neu5Ac(a2-6)GlcNAc(b1-4)GlcNAc(b1-4)GlcNAc", "method_in_brief": "as §1"}, "[25]": {"molecular_target": "Neu5Ac(a2-8)Neu5Ac(a2-8)Neu5Ac(a2-8)Neu5Ac(a2-3)[GalNAc(b1-4)]Gal(b1-4)Glc", "method_in_brief": "as §1"}, "[26]": {"molecular_target": "Neu5Gc(a2-3)Gal(b1-4)[Fuc(a1-3)]GlcNAc", "method_in_brief": "as §1"}}, "note": "Only a selection was taken, and the strongest signals are over-represented in it overall."}
{"binder": "B1", "values": [{"measurement": "glycan array binding signal (z-score)", "setting": "[1]", "result": 0.726}, {"measurement": "glycan array binding signal (z-score)", "setting": "[2]", "result": 0.136}, {"measurement": "glycan array binding signal (z-score)", "setting": "[3]", "result": 0.085}, {"measurement": "glycan array binding signal (z-score)", "setting": "[4]", "result": -0.245}, {"measurement": "glycan array binding signal (z-score)", "setting": "[5]", "result": 0.197}, {"measurement": "glycan array binding signal (z-score)", "setting": "[6]", "result": 5.94}, {"measurement": "glycan array binding signal (z-score)", "setting": "[7]", "result": -0.196}, {"measurement": "glycan array binding signal (z-score)", "setting": "[8]", "result": 0.035}, {"measurement": "glycan array binding signal (z-score)", "setting": "[9]", "result": -0.355}, {"measurement": "glycan array binding signal (z-score)", "setting": "[10]", "result": -0.172}, {"measurement": "glycan array binding signal (z-score)", "setting": "[11]", "result": -0.276}, {"measurement": "glycan array binding signal (z-score)", "setting": "[12]", "result": -0.371}, {"measurement": "glycan array binding signal (z-score)", "setting": "[13]", "result": -0.387}, {"measurement": "glycan array binding signal (z-score)", "setting": "[14]", "result": -0.231}, {"measurement": "glycan array binding signal (z-score)", "setting": "[15]", "result": 9.11}, {"measurement": "glycan array binding signal (z-score)", "setting": "[16]", "result": 1.06}, {"measurement": "glycan array binding signal (z-score)", "setting": "[17]", "result": -0.264}, {"measurement": "glycan array binding signal (z-score)", "setting": "[18]", "result": -0.338}, {"measurement": "glycan array binding signal (z-score)", "setting": "[19]", "result": -0.264}, {"measurement": "glycan array binding signal (z-score)", "setting": "[20]", "result": -0.039}, {"measurement": "glycan array binding signal (z-score)", "setting": "[21]", "result": 0.954}]}
{"binder": "B2", "values": [{"measurement": "glycan array binding signal (z-score)", "setting": "[22]", "result": -0.191}, {"measurement": "glycan array binding signal (z-score)", "setting": "[23]", "result": -0.191}, {"measurement": "glycan array binding signal (z-score)", "setting": "[16]", "result": -0.182}, {"measurement": "glycan array binding signal (z-score)", "setting": "[18]", "result": -0.196}, {"measurement": "glycan array binding signal (z-score)", "setting": "[24]", "result": -0.193}, {"measurement": "glycan array binding signal (z-score)", "setting": "[25]", "result": -0.184}, {"measurement": "glycan array binding signal (z-score)", "setting": "[26]", "result": -0.182}]}
